# JMJD2E inh: JMJD2E (human) inhibition; JMJD2E catalytic domain, FDH-coupled NADH fluorescence (FDH is formaldehyde dehydrogenase); AID 2147; Potency, µM (highest dose often 57.1 µM), inactives show top-dose activity change, negative = inhibition, most hits filed as inhibitors; 230,000 tested, 1.6% active; active = well fitted inhibition curve with a large enough effect, not every such curve was filed as active; inconclusive = small, poorly fitted or top-dose-only effect, or another doubt; inactive = no such curve, though single readings can be large or run the other way;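 note: 0% = wells with enzyme and -100% = buffer wells without enzyme; nearly all actives have a fitted effect of over 50% in size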
# GCN5L2 inh: inhibitors of human GCN5L2 histone acetyltransferase; 390,000 tested, 0.21% active; Q92830; GCN5L2 HAT assay, ThioGlo1 CoA-SH fluorescence; Potency, µM (top dose mostly 58.9 µM), for the others: top-dose activity change, negative = inhibition, actives largely listed as inhibitors; note: % is set by controls: 0 for no effect and ±100 for the full control effect
# Target sequence (Q92830 whole entry, looked up): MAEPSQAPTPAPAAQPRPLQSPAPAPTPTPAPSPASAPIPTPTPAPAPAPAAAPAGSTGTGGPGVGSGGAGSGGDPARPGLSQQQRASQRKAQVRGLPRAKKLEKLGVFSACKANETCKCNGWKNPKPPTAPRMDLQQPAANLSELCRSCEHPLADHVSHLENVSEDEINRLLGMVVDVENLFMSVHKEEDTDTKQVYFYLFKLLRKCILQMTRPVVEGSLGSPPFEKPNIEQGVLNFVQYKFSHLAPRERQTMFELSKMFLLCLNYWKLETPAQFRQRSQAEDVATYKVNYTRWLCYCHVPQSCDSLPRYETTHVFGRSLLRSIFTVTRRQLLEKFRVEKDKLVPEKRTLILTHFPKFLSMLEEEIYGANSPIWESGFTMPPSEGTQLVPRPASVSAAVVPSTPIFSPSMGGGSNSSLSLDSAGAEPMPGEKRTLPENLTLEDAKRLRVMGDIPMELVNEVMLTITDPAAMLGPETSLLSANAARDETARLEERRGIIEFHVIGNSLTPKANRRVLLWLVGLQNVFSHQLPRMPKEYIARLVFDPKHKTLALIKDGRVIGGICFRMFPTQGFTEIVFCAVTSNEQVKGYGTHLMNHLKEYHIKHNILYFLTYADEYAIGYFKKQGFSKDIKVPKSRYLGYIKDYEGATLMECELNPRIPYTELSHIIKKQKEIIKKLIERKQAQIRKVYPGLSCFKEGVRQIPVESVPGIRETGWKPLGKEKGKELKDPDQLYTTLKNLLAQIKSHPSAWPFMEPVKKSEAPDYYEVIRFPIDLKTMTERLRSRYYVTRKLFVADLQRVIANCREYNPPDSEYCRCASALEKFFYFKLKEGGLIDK
#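 Free CoA generated was detected with ThioGlo1 (50uM) fluorescence at Ex340nm/Em540nm, read immediately and after 20 min at room temperature. Enzyme, 20 nM in HEPES pH 7.5 buffer, saw compounds 15 min before adding 75uM H3(1-25) peptide and 70uM acetyl-CoA.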
# IMPase Li cell: cell-permeable IMPase inhibitors with lithium potentiation. CHO-M1 cells, IP1 TR-FRET (IP-One), carbachol + lithium. Potency, µM (series often up to 59.4 µM), inactives show at the top dose activity, negative = IMPase inhibition, hits mostly inhibitors. 210,000 tested, 0.35% active;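 note: IP1 builds up when IMPase is blocked and the TR-FRET signal falls; plate controls were basal vehicle for no effect and high inhibitor control for full effect; nearly all actives have a fitted effect of over 50% in size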
#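 CHO cells stably expressing M1 receptor (2000/well) were cultured 16–30 h, then exposed to compounds with a small lithium addition for 30 min at 37C. IP1 was measured by TR-FRET competition; AC50 from Hill fits.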
# NPSR antag: antagonists of human neuropeptide S receptor cAMP signaling | CHO-NPSR cells, cAMP TR-FRET, antagonist mode | Potency, µM (top dose mostly 38.3 µM), for inactives: at the highest dose activity change, negative = inhibition, usual class: inhibitors | 220,000 tested, 1% active | AID 1461; note: % is set by controls: 0 for no effect and ±100 for the full control effect; nearly all actives have a fitted effect of over 50% in size
# Sfp PPTase inh: blocks B. subtilis Sfp PPTase activity; Q9F4F7; Potency, µM, for the others: largest response in the series, negative = inhibition, actives largely listed as inhibitors; AID 1490; Biochemical Sfp PPTase activity, qHTS; 310,000 tested, 3.5% active;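 note: the enzyme is Sfp with the accession as filed and its product quenches rhodamine fluorescence; 0% = enzyme reaction without inhibitor and -100% = no enzyme wells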
#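 Fluorescence-quenching assay with 15 nM Sfp, 5 uM rhodamine-CoA and 12.5 uM BHQ-2-labelled ybbR peptide in pH 7.6 Hepes/MgCl2 buffer. Enzyme was pre-incubated with compound for 15 min at room temperature. Rate was taken from the 30-min fluorescence change (525/598 nm).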
# Epigenetic reg: regulators of epigenetic silencing causing reporter derepression in mouse cells; Potency, µM (titrated, usually from 53.9 µM), inactives show at the highest dose GFP activation, usual class: activators; murine LDR cells, GFP reporter derepression, 30 h; AID 1865; 280,000 tested, 0.2% active; note: % of control where 0% means no effect; nearly all actives have a fitted effect of over 60% in size
#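 Readout is the number of GFP-expressing murine LDR cells, counted by cytometry following washing. Cells were treated with compound for 30 h at 37 C; the stably integrated CMV-GFP locus is normally silent.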
# An asterisk follows results filed as active; ? = inconclusive; . = no result given; [ ] = remark or other dose. A selection: hits, their analogues and other compounds. The true share with any hit is near 3.6%. Unless noted, calls come from the whole dose curve; as a rule, active = well fitted curve in the direction sought with a large enough effect; inconclusive = small, poorly fitted or top-dose-only effect, or another doubt; inactive = no such curve, though single readings can be large; an effect the other way counts as inactive or inconclusive. Potency is the fitted concentration of half-maximal effect.
SMILES,JMJD2E inh,GCN5L2 inh,IMPase Li cell,NPSR antag,Sfp PPTase inh,Epigenetic reg
CCOC(=O)c1[nH]c2ccccc2c1NC(=S)Nc1cc(C)ccc1C,-10.3%,-2.7%,-9.2%,-36.1%,39.8µM*,-1.9%
Oc1ccc(N2CCN(c3nnnn3-c3ccccc3)CC2)cc1,-22.8%,-0.1%,7.0%,-12.3%,56.2µM*,-1.4%
CCN1C(=O)/C(=C\c2ccc(-c3cccc(C(=O)OC)c3)o2)SC1=Nc1ccc(C(=O)O)cc1,.,-6.2%,.,.,-27.5%,.
O=C1CN(C(=O)COC(=O)/C=C/c2ccco2)c2ccccc2N1,0.9%,-7.0%,0.6%,5.8%,-23.3%,-0.6%
CN(C)S(=O)(=O)c1cccc(-c2nn(-c3ccccc3)cc2/C=C2\SC(=S)NC2=O)c1,-12.4%,?,14.2%,7.94µM*,?,-1.0%
Cc1ccccc1NC(=O)CSc1ccc(-c2ccco2)nn1,?,21.7%,-0.3%,14.9%,22.4µM*,3.4%
Cc1ccc(S(=O)(=O)/N=C2\C=C(Nc3cccc(C(=O)O)c3)C(=O)c3ccccc32)c(C)c1,.,-16.7%,.,.,-19.0%,.
O=C(NN=C1C2CC3CC1CC(Cl)(C3)C2)c1ccccn1,11.4%,-6.3%,-17.6%,3.9%,7.94µM*,0.0%
O=C(CSc1cn(CC(=O)N2CCOCC2)c2ccccc12)Nc1ccccc1F,.,-10.4%,.,.,.,-0.4%
CN(C(=O)COC(=O)c1ccc2c(c1)OCO2)C1CCCCC1,.,1.4%,.,.,.,.
NCc1ccccc1Sc1ccccc1CO,.,-5.1%,.,.,-16.4%,.
C=C1c2cccc(O)c2C(O)=C2C(=O)[C@]3(O)C(O)=C(C(N)=O)C(=O)[C@@H](N(C)C)[C@@H]3[C@@H](O)[C@H]12,?,-11.7%,4.6%,-15.0%,35.5µM*,1.6%
COc1ccc2nc(C)cc(N/N=C/c3ccc(F)cc3)c2c1,.,-1.5%,.,.,44.7µM*,.
COc1ccc(C(NC(=O)/C=C/c2ccco2)c2ccc(OC)c(OC)c2)cc1 (centres undefined),-15.9%,4.5%,6.4%,-12.1%[46.1 µM],20µM*,0.0%
COc1ccc(CNC(=O)/C=C/c2ccco2)cc1OC,-11.1%,-4.2%,15.6%,4.3%,44.7µM*,0.0%
CCOC(=O)N1CCN(S(=O)(=O)c2ccc(C(=O)NNc3nc4cc(C)cc(C)c4s3)cc2)CC1,25.1µM*,-8.0%,6.7%,-0.5%,-1.2%,8.8%
O=C(CSc1n[nH]c(-c2ccccc2)n1)c1ccc(O)c(O)c1,28.2µM*,-6.5%,-8.1%[38.3 µM],?,-14.2%,1.5%
CC1=C(/C=C/C(C)=C/C=C/C(C)=C\CO)C(C)(C)CCC1,.,18.2%,4.7%,.,-6.7%,0.0%
COc1cccc(/C=N/n2c(C3CCCCC3)n[nH]c2=S)c1O,.,0.5%,.,.,79.4µM*,.
CC1(C)Cc2c(sc(NC(=O)COc3ccc(Cl)cc3Cl)c2C(N)=O)C(C)(C)N1,.,0.5%,.,.,-13.2%,.
CCOc1ccccc1Nc1nnc(-c2cc3cc(OC)ccc3oc2=O)s1,.,-4.3%,.,.,.,17.8µM*
CCCC(=O)c1cc(O)c(O)cc1O,.,.,25.3%,.,.,.
COC/C=C/C1=CC2=CC(=O)C(C)(OC(=O)c3ccco3)C(=O)C2=CO1 (centres undefined),?,-0.2%,6.7%,7.8%,56.2µM*,0.0%
Cc1ccc(/C=N\NC(=O)CNC(=O)C23CC4CC(CC(C4)C2)C3)o1,.,-8.9%,.,.,56.2µM*,.
O=C(c1ccc(F)cc1)N1CCCCC(Sc2nnc3ccccn23)C1=O (centres undefined),-3.4%,.,-6.9%[38.3 µM],-7.9%[46.1 µM],7.1%,-0.7%
SMILES,JMJD2E inh,GCN5L2 inh,IMPase Li cell,NPSR antag,Sfp PPTase inh,Epigenetic reg
Cc1cccc(C)c1OCC(=O)N/N=C/c1ccc2c(c1)OCO2,-7.9%,12.6µM*,1.1%[38.3 µM],-6.9%[46.1 µM],13.4%,1.1%
C(=N\Nc1nc(-c2ccccc2)cs1)/c1cccnc1,-7.0%,-2.9%,1.0%,-24.2%[46.1 µM],56.2µM*,-4.6%
Cc1ccc(NC(=O)CN2C(=O)N/C(=C\c3cccn3-c3cccc(C(=O)O)c3)C2=O)cc1,-16.6%,?,1.6%,-5.3%,39.8µM*,-2.7%
NC(N)=N/N=C/c1ccc(OCc2ccccc2Cl)cc1,-8.2%,-3.1%,3.1%[38.3 µM],?,50.1µM*,-1.5%
COc1ccc(C(=O)CSc2n[nH]c(C)n2)cc1[N+](=O)[O-],4.2%,11.1%,3.9%,2.1%,79.4µM*,-0.6%
CC(=O)N1CCN(c2nnnn2-c2ccccc2)CC1,3.3%,2.3%,17.1%[38.3 µM],-5.2%[46.1 µM],14.6%,1.5%
CN1C(=O)C(CC(=O)Nc2ccc(Cl)cc2)N(Cc2ccco2)C1=S (centres undefined),-2.1%,-6.8%,5.1%,-35.2%,17.8µM*,3.1%
N#Cc1c(-c2ccccc2)cc(-c2ccccc2)nc1SCC(O)CS(=O)(=O)Cc1ccccc1 (centres undefined),.,-5.5%,.,.,.,-0.5%
Nc1[nH]n(-c2ccccc2)c(=O)c1N=Nc1ccc2ncsc2c1,-1.4%,-3.2%,.,38.4%,50.1µM*,1.3%
CC1=C/C(=C(/c2ccc(O)c(C)c2)c2ccccc2C(=O)O)C=CC1=O,.,.,11.8%,.,.,.
COc1ccc(C(=O)NC(=S)Nc2ccc(CN3CCOCC3)cc2)cc1,2.3%,0.9%,.,-5.1%,-3.0%,5.0%
Cc1ccccc1-c1nccc(-n2ccnc2)n1,-26.3%,?,11.0%,.,56.2µM*,2.6%
COC(=O)c1c(NC(=O)c2ccccc2[N+](=O)[O-])sc2c1CC(C)(C)NC2(C)C,5.3%,-0.1%,-3.8%,18.6%,3.4%,-1.3%
CC(=O)N1CCN(c2ccc(NC(=O)C(c3ccccc3)c3ccccc3)cc2)CC1,.,-6.3%,.,.,3.7%,.
Cc1ccc(/C=C/c2nc3sc(C(=O)O)c(C)c3c(=O)[nH]2)cc1[N+](=O)[O-],.,-5.6%,.,.,79.4µM*,.
C[C@H](CCC(=O)NCC(=O)O)C1CC[C@H]2[C@H]3C(C[C@H](O)[C@]12C)[C@@]1(C)CC[C@@H](O)C[C@H]1C[C@H]3O (some centres undefined),.,1.7%,-4.4%,.,13.8%,1.1%

# Screening results from PubChem BioAssay.
